Experimental data taken from publication PMC9911399, “Two distinct binding modes provide the RNA-binding protein RbFox with extraordinary sequence specificity”.
Substitutions are numbered along the chain they refer to; changes in the protein carry UniProt numbers. Over roughly 16,000 sequences, “ka relative to ugcaugu” has its median near 0.096; the highest 2% begin near 0.35. For the sample, the highest values were picked, then their nearest neighbours and some sequences at random.

B1: UCCGUCA (DNA:RNA)
RNA: GGGAGACCGGAAUUCAGAUUGUCCUCCGUCAUUAAAUCCCGUCGUAGCCACCA
DNA 1: CAATCTGAATTCCGGTCTCCC
DNA 2: TGGTGGCTACGACGGGATT
B2: GUAGCCA (DNA:RNA)
RNA: B1 RNA with U25G, C26U, C27A, U29C
DNA 1: CAATCTGAATTCCGGTCTCCC
DNA 2: TGGTGGCTACGACGGGATT
B3: ACACUGG (DNA:RNA)
RNA: B1 RNA with U25A, C27A, G28C, C30G, A31G
DNA 1: CAATCTGAATTCCGGTCTCCC
DNA 2: TGGTGGCTACGACGGGATT
B4: CCCCAGA (DNA:RNA)
RNA: B1 RNA with U25C, G28C, U29A, C30G
DNA 1: CAATCTGAATTCCGGTCTCCC
DNA 2: TGGTGGCTACGACGGGATT
B5: UAAACAG (DNA:RNA)
RNA: B1 RNA with C26A, C27A, G28A, U29C, C30A, A31G
DNA 1: CAATCTGAATTCCGGTCTCCC
DNA 2: TGGTGGCTACGACGGGATT
B6: CACGGCC (DNA:RNA)
RNA: B1 RNA with U25C, C26A, U29G, A31C
DNA 1: CAATCTGAATTCCGGTCTCCC
DNA 2: TGGTGGCTACGACGGGATT
B7: GCCUUGC (DNA:RNA)
RNA: B1 RNA with U25G, G28U, C30G, A31C
DNA 1: CAATCTGAATTCCGGTCTCCC
DNA 2: TGGTGGCTACGACGGGATT
B8: GCUUGCC (DNA:RNA)
RNA: B1 RNA with U25G, C27U, G28U, U29G, A31C
DNA 1: CAATCTGAATTCCGGTCTCCC
DNA 2: TGGTGGCTACGACGGGATT
B9: GGCCUUG (DNA:RNA)
RNA: B1 RNA with U25G, C26G, G28C, C30U, A31G
DNA 1: CAATCTGAATTCCGGTCTCCC
DNA 2: TGGTGGCTACGACGGGATT
B10: GCCUCGU (DNA:RNA)
RNA: B1 RNA with U25G, G28U, U29C, C30G, A31U
DNA 1: CAATCTGAATTCCGGTCTCCC
DNA 2: TGGTGGCTACGACGGGATT
B11: GUCGGCC (DNA:RNA)
RNA: B1 RNA with U25G, C26U, U29G, A31C
DNA 1: CAATCTGAATTCCGGTCTCCC
DNA 2: TGGTGGCTACGACGGGATT
B12: GCCUUUU (DNA:RNA)
RNA: B1 RNA with U25G, G28U, C30U, A31U
DNA 1: CAATCTGAATTCCGGTCTCCC
DNA 2: TGGTGGCTACGACGGGATT
B13: GCCUGCG (DNA:RNA)
RNA: B1 RNA with U25G, G28U, U29G, A31G
DNA 1: CAATCTGAATTCCGGTCTCCC
DNA 2: TGGTGGCTACGACGGGATT
B14: GCCUUCA (DNA:RNA)
RNA: B1 RNA with U25G, G28U
DNA 1: CAATCTGAATTCCGGTCTCCC
DNA 2: TGGTGGCTACGACGGGATT
B15: GGCGGCC (DNA:RNA)
RNA: B1 RNA with U25G, C26G, U29G, A31C
DNA 1: CAATCTGAATTCCGGTCTCCC
DNA 2: TGGTGGCTACGACGGGATT
B16: GCCUUGA (DNA:RNA)
RNA: B1 RNA with U25G, G28U, C30G
DNA 1: CAATCTGAATTCCGGTCTCCC
DNA 2: TGGTGGCTACGACGGGATT
B17: GCCUUGU (DNA:RNA)
RNA: B1 RNA with U25G, G28U, C30G, A31U
DNA 1: CAATCTGAATTCCGGTCTCCC
DNA 2: TGGTGGCTACGACGGGATT
B18: GCCUUAA (DNA:RNA)
RNA: B1 RNA with U25G, G28U, C30A
DNA 1: CAATCTGAATTCCGGTCTCCC
DNA 2: TGGTGGCTACGACGGGATT
B19: AGUUUUA (DNA:RNA)
RNA: B1 RNA with U25A, C26G, C27U, G28U, C30U
DNA 1: CAATCTGAATTCCGGTCTCCC
DNA 2: TGGTGGCTACGACGGGATT
B20: UCGAAGU (DNA:RNA)
RNA: B1 RNA with C27G, G28A, U29A, C30G, A31U
DNA 1: CAATCTGAATTCCGGTCTCCC
DNA 2: TGGTGGCTACGACGGGATT
B21: GUCCUUU (DNA:RNA)
RNA: B1 RNA with U25G, C26U, G28C, C30U, A31U
DNA 1: CAATCTGAATTCCGGTCTCCC
DNA 2: TGGTGGCTACGACGGGATT
B22: CGACCAC (DNA:RNA)
RNA: GGGAGACCGGAAUUCAGAUUGUCCCGACCACUUAAAUCCCGUCGUAGCCACCA
DNA 1: CAATCTGAATTCCGGTCTCCC
DNA 2: TGGTGGCTACGACGGGATT
B23: AACACUU (DNA:RNA)
RNA: B22 RNA with C25A, G26A, A27C, C28A, A30U, C31U
DNA 1: CAATCTGAATTCCGGTCTCCC
DNA 2: TGGTGGCTACGACGGGATT
B24: ACAACGA (DNA:RNA)
RNA: B22 RNA with C25A, G26C, C28A, A30G, C31A
DNA 1: CAATCTGAATTCCGGTCTCCC
DNA 2: TGGTGGCTACGACGGGATT
B25: GGAGGAU (DNA:RNA)
RNA: B22 RNA with C25G, C28G, C29G, C31U
DNA 1: CAATCTGAATTCCGGTCTCCC
DNA 2: TGGTGGCTACGACGGGATT
B26: AAUCGAA (DNA:RNA)
RNA: B22 RNA with C25A, G26A, A27U, C29G, C31A
DNA 1: CAATCTGAATTCCGGTCTCCC
DNA 2: TGGTGGCTACGACGGGATT
B27: GUCCGCC (DNA:RNA)
RNA: B22 RNA with C25G, G26U, A27C, C29G, A30C
DNA 1: CAATCTGAATTCCGGTCTCCC
DNA 2: TGGTGGCTACGACGGGATT
B28: CGCCUUG (DNA:RNA)
RNA: B22 RNA with A27C, C29U, A30U, C31G
DNA 1: CAATCTGAATTCCGGTCTCCC
DNA 2: TGGTGGCTACGACGGGATT
B29: GCCAGCC (DNA:RNA)
RNA: B1 RNA with U25G, G28A, U29G, A31C
DNA 1: CAATCTGAATTCCGGTCTCCC
DNA 2: TGGTGGCTACGACGGGATT
B30: ACCAGCC (DNA:RNA)
RNA: B1 RNA with U25A, G28A, U29G, A31C
DNA 1: CAATCTGAATTCCGGTCTCCC
DNA 2: TGGTGGCTACGACGGGATT
B31: CGCCGCC (DNA:RNA)
RNA: B22 RNA with A27C, C29G, A30C
DNA 1: CAATCTGAATTCCGGTCTCCC
DNA 2: TGGTGGCTACGACGGGATT
B32: GCCUUGG (DNA:RNA)
RNA: B1 RNA with U25G, G28U, C30G, A31G
DNA 1: CAATCTGAATTCCGGTCTCCC
DNA 2: TGGTGGCTACGACGGGATT
B33: AGCAGCC (DNA:RNA)
RNA: B22 RNA with C25A, A27C, C28A, C29G, A30C
DNA 1: CAATCTGAATTCCGGTCTCCC
DNA 2: TGGTGGCTACGACGGGATT
B34: GCCCGCC (DNA:RNA)
RNA: B1 RNA with U25G, G28C, U29G, A31C
DNA 1: CAATCTGAATTCCGGTCTCCC
DNA 2: TGGTGGCTACGACGGGATT
B35: AGCCUUG (DNA:RNA)
RNA: B22 RNA with C25A, A27C, C29U, A30U, C31G
DNA 1: CAATCTGAATTCCGGTCTCCC
DNA 2: TGGTGGCTACGACGGGATT

These binders were tested against T1, RBFOX1 RRM RbFoxmut (Fox-RRM*) (Homo sapiens, UniProt Q9NWB1 109-208, R118D;E147R;N151S;E152T) (assay: EMSA; HiTS-Eq, 1 nM pool, 10 min; buffer printed only for the single-RNA assays: 10 mM Tris pH 7.5, 150 mM NaCl, 3.4 mM EDTA, 0.001% NP-40, 30 C). Settings: tags: His6 N-terminal (pET28a); label: 5' 32P.
T1 sequence: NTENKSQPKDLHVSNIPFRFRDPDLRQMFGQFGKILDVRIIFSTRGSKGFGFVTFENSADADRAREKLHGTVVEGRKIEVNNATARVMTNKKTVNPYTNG
Method in brief: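 Purified wild-type or mutant RbFox RRM at increasing concentrations was equilibrated with 1 nM of 5′-radiolabelled RNA carrying 7 randomized nucleotides for 10 min in 50 µL. Unbound RNA was separated by 8% native PAGE and sequenced. Relative association constants came from read-count changes of each RNA species compared with the control reaction, normalised to the cognate motif.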

| Binder | binding signal |
| --- | --- |
| B1 | 0.111 KA relative to UGCAUGU |
| B2 | 0.082 KA relative to UGCAUGU |
| B3 | 0.123 KA relative to UGCAUGU |
| B4 | 0.0916 KA relative to UGCAUGU |
| B5 | 0.0612 KA relative to UGCAUGU |
| B6 | 0.18 KA relative to UGCAUGU |
| B7 | 0.387 KA relative to UGCAUGU |
| B8 | 0.239 KA relative to UGCAUGU |
| B9 | 0.478 KA relative to UGCAUGU |
| B10 | 0.224 KA relative to UGCAUGU |
| B11 | 0.214 KA relative to UGCAUGU |
| B12 | 0.0724 KA relative to UGCAUGU |
| B13 | 0.172 KA relative to UGCAUGU |
| B14 | 0.146 KA relative to UGCAUGU |
| B15 | 0.16 KA relative to UGCAUGU |
| B16 | 0.561 KA relative to UGCAUGU |
| B17 | 0.714 KA relative to UGCAUGU |
| B18 | 0.0981 KA relative to UGCAUGU |

| Binder | binding signal |
| --- | --- |
| B19 | 0.101 KA relative to UGCAUGU |
| B20 | 0.107 KA relative to UGCAUGU |
| B21 | 0.081 KA relative to UGCAUGU |
| B22 | 0.0643 KA relative to UGCAUGU |
| B23 | 0.0596 KA relative to UGCAUGU |
| B24 | 0.0863 KA relative to UGCAUGU |
| B25 | 0.0724 KA relative to UGCAUGU |
| B26 | 0.081 KA relative to UGCAUGU |
| B27 | 0.105 KA relative to UGCAUGU |
| B28 | 0.978 KA relative to UGCAUGU |
| B29 | 0.075 KA relative to UGCAUGU |
| B30 | 0.0795 KA relative to UGCAUGU |
| B31 | 0.13 KA relative to UGCAUGU |
| B32 | 0.501 KA relative to UGCAUGU |
| B33 | 0.0801 KA relative to UGCAUGU |
| B34 | 0.0938 KA relative to UGCAUGU |
| B35 | 0.576 KA relative to UGCAUGU |
